In PubChem BioAssay AID1439 (NMMLSC, 2008):
Hit rate of the full screen: of about 220,000 compounds, about 770 (0.35%) were called active. Not shown: some 15% with an inconclusive outcome. No stated cut-off is given here; in the data, active means binding response below about 49% or above about 150%; inconclusive means no clear call, values can overlap the other calls; inactive means in between. Shown is part of a subset that was picked to be rich in actives.

These compounds were tested against Guanine nucleotide-binding protein G(o) subunit alpha (Homo sapiens) (UniProt P09471) (assay: RGS7-Galphao binding modulators, primary screen, biochemical, multiplexed bead flow cytometry (AID 1439;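 further: fluorescent Galphao held in activated GDP-AlF4 state binding bead-coupled RGS7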)). Settings: at 10 µM, actives lie on both sides.
Guanine nucleotide-binding protein G(o) subunit alpha (Homo sapiens), sequence (P09471 whole entry, looked up): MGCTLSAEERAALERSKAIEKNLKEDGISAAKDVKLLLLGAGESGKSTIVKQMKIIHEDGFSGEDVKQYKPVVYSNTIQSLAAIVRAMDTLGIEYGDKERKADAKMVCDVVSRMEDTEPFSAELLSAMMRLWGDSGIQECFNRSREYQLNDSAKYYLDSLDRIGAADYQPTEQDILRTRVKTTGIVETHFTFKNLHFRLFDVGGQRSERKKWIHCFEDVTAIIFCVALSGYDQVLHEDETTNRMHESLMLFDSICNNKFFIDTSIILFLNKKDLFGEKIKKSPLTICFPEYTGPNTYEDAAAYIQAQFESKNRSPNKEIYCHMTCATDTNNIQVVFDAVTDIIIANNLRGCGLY

Binding response (% of control), inactive:
Cc1c(NC(=S)NC(=O)CCc2ccccc2)c(=O)n(-c2ccccc2)n1C 103%
CC(=O)c1ccc(NC(=O)C(C)N(C)CC(=O)Nc2ccccc2Cl)cc1 (stereo unspecified) 98.2%
Cn1c(=NC(=O)C2CC2)sc2cc(F)cc(F)c21 95.6%
CC(C)(C)C(=O)CN1C2=NCCN2c2ccccc21 109%
CN(CC(=O)NC1CCCCC1)S(=O)(=O)c1ccc(Br)s1 99.1%
COC(=O)CN1C(=O)N/C(=C/c2ccc(OC)c(C)c2OC)C1=O 103%
Cc1cc(C)n(CCNCc2c(C(=O)N3C[C@@H](C)O[C@@H](C)C3)nc3ccc(Cl)cn23)n1 98.3%
CCN(CC)CCOC(=O)c1ccc(NC(=O)CNC(=O)c2ccccc2)cc1 98.5%
COC(=O)c1cc2n(n1)CCCNC2=O 106%
CN1CCN(S(=O)(=O)c2ccc(N3CCN(S(=O)(=O)c4cccs4)CC3)nc2)CC1 95.4%
O=C(CCN1CCN(C/C=C/c2ccccc2)CC1)Nc1cccc(F)c1 101%
CCn1cc(C(=O)NCCCN2CCCCCC2)c(=O)c2cc(S(=O)(=O)N3CCc4ccccc4C3)ccc21 103%
Cc1nc2cc(NC(=O)NC3CC3)ccc2n1C 99%
Cn1c(=NC(=O)c2ccco2)sc2cccc(F)c21 103%
COc1cccc(C(=O)NNC(=O)c2ccccc2Br)c1 99%
COc1cccc2c1OCC(CN1CCN(C3CCCCC3)C(CCO)C1)=C2 (stereo unspecified) 103%
COc1cccc(-n2nc(C(=O)N3CCN(Cc4ccccc4)CC3)c3ccccc3c2=O)c1 98.7%
CN(C)CCn1c(=S)[nH]c2ccc(Cl)cc2c1=O 97.9%
Cc1cc(C)cc(N(C(C)C(=O)Nc2c(C)n(C)n(-c3ccccc3)c2=O)S(C)(=O)=O)c1 (stereo unspecified) 101%
COc1ccc(N2C(=O)/C(=C\c3ccco3)N=C2SCC(N)=O)cc1Cl 93.9%
Cc1cc(C2=NNC(=Nc3ccc(S(=O)(=O)N4CCOCC4)cc3)SC2)c(C)n1CC1CCCO1 (stereo unspecified) 104%
O=C(NCC1COc2ccccc2O1)C1(c2ccccc2)CCCC1 (stereo unspecified) 103%
Cc1c(NC(=O)c2coc(=O)c(Br)c2)c(=O)n(-c2ccccc2)n1C 101%
CC1=CC=CN2C1=NC(=O)CC2(C)C(=O)N(CC(=O)NC1CCCC1)c1ccccc1C (stereo unspecified) 104%
CN(CCC1CCOCC1)Cc1cn[nH]c1-c1ccc(-c2ccccc2)cc1 93%
Fc1ccc(COc2cccc(-c3n[nH]c(=S)o3)c2)cc1 103%
S=C1Nc2cc(Cl)ccc2Sc2ccccc21 100%
COC(=O)CNC(=O)c1ccc(OC2CCN(C(=O)C3CC3)CC2)cc1 105%
N#C/C(C(=S)Nc1ccccc1)=C1/NN=C(N2CCOCC2)N1c1ccccc1 97.6%
Cc1nc2ccccc2c(C)c1C(=O)c1ccc(F)cc1 97.5%
COC(=O)C1=C(C)N(c2ccc(C)cc2)/C(=C/c2ccc(O)cc2)C1=O 104%
CC(=O)Nc1ccc(/C=N/NC(=O)c2cccs2)cc1 99.9%
O=C(CCn1ccc([N+](=O)[O-])n1)Nc1nccs1 97.4%
CS/C(=C\[N+](=O)[O-])Nc1ccc(C)cc1 106%
Cc1ccc(Cn2ccc(NC(=O)C3C4CCC(C4)C3C(=O)O)n2)cc1 (stereo unspecified) 99.7%
O=C(NC1CCCC1)C(c1ccc(N2CCOCC2)cc1)N(C(=O)c1ccco1)c1ccccc1F (stereo unspecified) 95.4%
Cc1ccc(S(=O)(=O)/N=C(/Nc2ccc3[nH]c(=O)[nH]c3c2)c2ccccc2)cc1 104%
Cc1cnc(C(=O)N2CCCC(C(=O)c3ccc(C(F)(F)F)cc3)C2)cn1 (stereo unspecified) 107%
CCC(=O)OCCNc1nc(-c2ccccc2)nc2ccccc12 110%
CCn1ccnc1CN(C)Cc1nc(-c2ccc3c(c2)OCO3)no1 96.5%
O=C(CCc1ccccc1)Nc1ccc(NC(=O)C2CCCCC2)nc1 105%
CC(C)(O)C#Cc1ccc(C(=O)N2CCC(C(N)=O)(N3CCCCC3)CC2)cc1 101%
CCOCCCNCc1ccc(OCc2ccc(F)cc2)c(OC)c1 103%
CCCCOC(=O)Cn1c(=O)n(CC(=O)OCCCC)c2cc(C)ccc21 103%
Cc1c(C(=O)Nc2ccccc2Cl)oc2ccc(S(=O)(=O)N3CCC4(CC3)OCCO4)cc12 103%
O=S1(=O)CCC(NC(=S)SCc2ccccc2Br)C1 (stereo unspecified) 97.5%
Cc1ccccc1C(=O)Nc1ccc(N2CCCCCC2)cc1 91.3%
Cc1cccc(C)c1NC(=O)Nc1ccccc1-n1ccnc1 99.6%
Cc1cccc(NC(=S)N2CCCC(c3nc4ccccc4[nH]3)C2)c1 (stereo unspecified) 106%
CCc1nnc(NS(=O)(=O)c2ccc(NC(=S)NC(=O)c3cccs3)cc2)s1 96.9%
O=C(CC1SC(=Nc2ccccc2F)N(CCN2CCOCC2)C1=O)Nc1ccc(F)cc1F (stereo unspecified) 87%
COc1ccc(C(=O)NC2CCN(C(=S)NCCc3ccccc3)CC2)cc1 91.3%
Cc1ccc(C(=O)Nc2ccc(C)c(S(=O)(=O)N(C)C)c2)s1 99.1%
Cc1cc(C)n(-c2ccc(Cl)c(C(=O)O)n2)n1 96.7%
Cc1ccc(NC(=O)NCC(c2cccnc2)N2CCOCC2)cc1 (stereo unspecified) 100%
O=C(O)CCn1c(SCc2cc(=O)n3ccccc3n2)nc2ccsc2c1=O 101%
CCCn1c(NC(=O)C23CC4CC(CC(O)(C4)C2)C3)nc2ccccc21 104%
CCOC(=O)C1=C(C)NC(=O)N(C(C)=O)C1c1ccc(Cl)cc1 (stereo unspecified) 104%
O=C(COc1ccc(-c2ccccc2)cc1)NN=C1CCCC1 108%
CC(Nc1nc(N2CCOCC2)nc2ccccc12)c1ccccc1 (stereo unspecified) 103%
O=C(Nc1cccc(F)c1)c1ccc(S(=O)(=O)N2CCCC2)cc1 97.7%
O=C(CCCCCn1c(=O)[nH]c2ccccc2c1=O)NCCc1c[nH]c2ccccc12 102%
O=C(NC1CC1)c1cccc(Br)c1 102%
O=C(NCCCN1CCOCC1)c1ccc([N+](=O)[O-])cc1[N+](=O)[O-] 101%
C/C(=N\NC(=O)c1cccc(N2CCCC2=O)c1)c1ccc(N)cc1 102%
Clc1ccc(C2CC(c3cccs3)n3ncnc3N2)cc1Cl (stereo unspecified) 99.3%
COCCNc1nc2nonc2nc1N(C)Cc1ccc(C)cc1 101%
CC(=O)c1ccc(NC(=O)CSC(=S)N2CCCC2)cc1 102%
NS(=O)(=O)c1ccc(NC(=S)NNC(=O)c2cccs2)cc1 109%
COc1ccc(CC(=O)N/N=C(\C)c2ccccn2)cc1 93.4%
O=C(NCc1ccco1)C(=O)c1cn(CC(=O)N2CCCCCC2)c2ccccc12 93.9%
CCOC(=O)c1nc(C)n(-c2ccc(Cl)cc2Cl)n1 102%
COc1cc(CCC(=O)OCC(=O)Nc2cccc(S(N)(=O)=O)c2)cc(OC)c1OC 91.7%
Cc1ccc(S(=O)(=O)NCCc2nnc3ccc(SCc4cccnc4)nn23)cc1 95.6%
CCN(CC)S(=O)(=O)c1ccc(N2CCCC2)c(NS(=O)(=O)c2cccs2)c1 103%

Binding response (% of control), active:
Cc1cc(C)cc(N(CC(=O)Nc2c(C)n(C)n(-c3ccccc3)c2=O)S(C)(=O)=O)c1 -21.3% [inhibitor]
CN(c1ccccc1)c1ccc(/C=c2\s/c(=C(/C#N)C(=O)C(C)(C)C)n(Cc3ccco3)c2=O)cc1 421%
CCC(=O)N1CCC(C(N)=O)(N2CCCCC2)CC1 161%
CCN(CC)CCOc1ccc2c(c1)C(=NNC(=O)c1ccccn1)c1cc(OCCN(CC)CC)ccc1-2 216%
C=CCn1c(Cn2nnc3ccccc32)nnc1SCC(=O)N/N=C/c1cc(Br)cc(OC)c1O -19.4% [inhibitor]
CCCC(=O)n1nc(-c2ccccc2)nc1N 23.4% [inhibitor]
Cc1ccc(Cn2ccc(NC(=O)c3cc(C(C)C)on3)n2)cc1 43.9% [inhibitor]
CC(=O)Nc1nc(N(C)C)nc(N(C)C)n1 -0.2% [inhibitor]
N#Cc1nc(COc2ccc(-c3ccccc3)cc2)oc1NCc1cccnc1 202%
FC(F)Oc1ccccc1C1CC(c2ccc(Br)s2)Nc2ncnn21 (stereo unspecified) 163%
CSc1ccc(CN2C(=O)NC3(CCCCCC3)C2=O)cc1 219%
COc1ccccc1NC(=O)CCCc1c[nH]c2ccccc12 312%
Cc1cc(C)n(CC(O)CN(c2ccccc2)S(=O)(=O)c2ccc3ccccc3c2)n1 (stereo unspecified) 1.45% [inhibitor]
CCCn1nnnc1NC(=O)COc1ccc(Cl)cc1C 17.1% [inhibitor]
CN(C)S(=O)(=O)Oc1ccccc1C(=O)Nc1ccccc1Cl 223%
COc1cccc(C(=O)NCCSc2ccc(Br)cc2)c1 16.5% [inhibitor]
